Source: PubChem
G9a block: inhibitors of human histone lysine methyltransferase G9a. Q96KQ7. G9a H3K9 monomethylation, AlphaScreen, 2 h. Potency, µM (titrated, usually from 102 µM), most hits filed as inhibitors. 8.8% of 350,000 active. AID 504332; further: nearly all actives have a fitted effect of over 75% in size
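Quantitative HTS format: methyltransferase activity on a biotin-tagged H3K9 peptide is measured by AlphaScreen, using a rabbit anti-monomethyl-H3K9 antibody with streptavidin donor and anti-IgG acceptor beads. Final levels are 20 nM enzyme, 500 nM peptide, 20 uM SAM; 2 h RT.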
JMJD2A Tudor inh: JMJD2A Tudor domain (human) inhibition. AlphaScreen JMJD2A-Tudor / H3K4me3 peptide binding. Potency, µM (highest dose often 114 µM), usual class: inhibitors. 4.4% of 390,000 active. AID 504339; further: nearly all actives have a fitted effect of over 50% in size
ALOX12 inh: blocks human arachidonate 12S-lipoxygenase; purified 12hLO, xylenol orange hydroperoxide absorbance; Potency, µM (top dose mostly 108 µM), usual class: inhibitors; AID 1671190; P18054; 1.1% of 580,000 active
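Hydroperoxide product was detected by ferrous iron/xylenol orange as the 573 to 405 nm absorbance ratio. Arachidonic acid at 40 uM (final) was turned over for 30 min at room temperature by 150 nM human 12hLO, pH 7.0 Hepes buffer, after 15 min compound preincubation.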
HP1b chromo inh: blocks HP1-beta chromodomain binding to methylated histone tails; AID 540317; Potency, µM (top dose mostly 114 µM), usual class: inhibitors; 0.56% of 390,000 active; AlphaScreen HP1-beta / biotin-H3K9me3 peptide binding; P83916; further: nearly all actives have a fitted effect of over 70% in size
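Compound inhibition of the preformed complex between 50 nM HP1-beta and 50 nM biotinylated H3K9me3 peptide was read by AlphaScreen. Buffer was PBS pH 7.4 with 0.01% Tween-20. Incubations ran 30 min at room temperature, with 10 ug/mL donor/acceptor beads.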
BAZ2B block: BAZ2B (human) inhibition; AlphaScreen BAZ2B-H3K14Ac peptide displacement; Q9UIF8; Potency, µM (doses to about 114 µM), most hits filed as inhibitors; 4.4% of 360,000 active; further: nearly all actives have a fitted effect of over 60% in size
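Complex of BAZ2B and biotin-H3K14Ac (50 nM apiece) forms over 30 min at RT, then faces library compounds up to 110 uM for another 30 min; AlphaScreen beads added, 20 min dark incubation, luminescence read.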
Sfp inh: Sfp phosphopantetheinyl transferase inhibition. Biochemical Sfp PPTase activity, qHTS. AID 1490. Potency, µM, most hits filed as inhibitors. Q9F4F7. 3.5% of 310,000 active;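 further: the enzyme is Sfp with the accession as filed and its product quenches rhodamine fluorescence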
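With Hepes-Na pH 7.6 buffer containing 10 mM MgCl2, Sfp (15 nM) modified BHQ-2-YbbR (12.5 uM) using rhodamine-CoA (5 uM). Two reads 30 minutes apart at 525/598 nm yielded each well's rate.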
Hits are given with their value; [ ] = remark or other dose. An excerpt weighted towards active compounds, which were near 8.7% of everything screened. The call rests on the fitted dose curve; in most records, active means well fitted curve in the direction sought with a large enough effect; inconclusive means small, poorly fitted or top-dose-only effect, or another doubt; inactive means no such curve, though single readings can be large; an effect the other way counts as inactive or inconclusive.

For O=C1C=C(N2CCCCC2)C2(CCCCC2)O1 the results were G9a block inactive, JMJD2A Tudor inh inactive, ALOX12 inh inactive, HP1b chromo inh inactive, BAZ2B block inactive and Sfp inh inactive.
Screening O=[N+]([O-])c1ccc(-n2cccc2/C=N/Nc2nc(N3CCCCC3)nc(N3CCCCC3)n2)cc1 returned G9a block inactive, BAZ2B block inactive and Sfp inh inactive.
Screening Cc1ccc(NC(=O)Cn2c(C)nc3c(sc4ccccc43)c2=O)cc1F returned ALOX12 inh inactive.
For O=C(CNC(=O)c1ccc2c(c1)OCO2)Nc1ncccc1O the results were G9a block inconclusive, JMJD2A Tudor inh 56.2µM, ALOX12 inh inactive, HP1b chromo inh inactive and BAZ2B block inconclusive.
`S=C(Nc1ccc2c(c1)OCO2)Nc1ccc2c(c1)OCO2` gave G9a block inconclusive, JMJD2A Tudor inh inactive, ALOX12 inh inactive, HP1b chromo inh inconclusive, BAZ2B block inconclusive and Sfp inh inactive.
O=S1OCCSc2sc(=S)sc2SCCO1 was read as ALOX12 inh 28µM.
Screening COC(=O)C1=C(C)NC(=S)NC1c1ccc(-c2ccccc2C(=O)OC)o1 (centres undefined) returned G9a block 8.9µM, JMJD2A Tudor inh inactive, ALOX12 inh inconclusive, HP1b chromo inh inactive, BAZ2B block inactive and Sfp inh inconclusive.
For CC(Sc1nc(NC(C)(C)C)nc(N(C)C)n1)C(=O)Nc1ccccc1 (centres undefined) the results were G9a block inactive, JMJD2A Tudor inh inactive, ALOX12 inh inactive, HP1b chromo inh inactive, BAZ2B block inactive and Sfp inh inactive.
For CCOCCCNC(=O)CNC(=S)N(Cc1ccc(C)cc1)Cc1ccco1 the results were G9a block 10µM, JMJD2A Tudor inh inactive, ALOX12 inh inactive, HP1b chromo inh inactive, BAZ2B block inactive and Sfp inh 40µM.
For COc1cccc(-n2c(CCn3nc(C)c([N+](=O)[O-])c3C)n[nH]c2=S)c1 the results were G9a block 25µM, JMJD2A Tudor inh 11µM, ALOX12 inh inactive, HP1b chromo inh inconclusive, BAZ2B block inactive and Sfp inh inactive.
Screening Cc1ccc(NS(=O)(=O)c2cc(C(=O)O)ccc2Cl)c(C)c1 returned G9a block inconclusive, JMJD2A Tudor inh inactive, ALOX12 inh inactive, HP1b chromo inh inactive, BAZ2B block inactive and Sfp inh inactive.
`CC(C)Oc1cc(F)cc(-c2cc(NCCO)ncn2)c1` gave ALOX12 inh inactive.
CCOc1ccc(OCCOCCN2CCc3ccccc3C2)cc1 was read as JMJD2A Tudor inh 2.8µM, ALOX12 inh inconclusive, HP1b chromo inh inconclusive, BAZ2B block 56µM and Sfp inh inactive.
Screening COCc1nnc(NC(=O)c2cc(OC)c(OC)cc2[N+](=O)[O-])s1 returned G9a block inactive, JMJD2A Tudor inh inactive, ALOX12 inh inactive, HP1b chromo inh inconclusive, BAZ2B block inactive and Sfp inh inactive.
Screening COc1ccc(NC(=O)c2ccc(NC(=O)c3cccs3)cc2)cc1 returned JMJD2A Tudor inh inactive, ALOX12 inh inactive, HP1b chromo inh inactive, BAZ2B block inactive and Sfp inh inactive.
`C/C(=N\Nc1ccc(C(F)(F)F)cc1[N+](=O)[O-])C(C)C` gave G9a block 11µM, JMJD2A Tudor inh inconclusive, ALOX12 inh inactive, HP1b chromo inh 40µM, BAZ2B block 10µM and Sfp inh inactive.
Screening CCc1n[nH]c(=S)n1/N=C/c1c(O)ccc2ccccc12 returned G9a block inconclusive, JMJD2A Tudor inh 14µM, ALOX12 inh inactive, HP1b chromo inh inactive, BAZ2B block inactive and Sfp inh inactive.
For CCN(CC)CCN1C(=O)C(=O)/C(=C(/O)c2c(C)[nH]c(C(=O)OC)c2C)C1c1ccc(C)o1 (centres undefined) the results were G9a block 35µM, JMJD2A Tudor inh inactive, ALOX12 inh inactive, HP1b chromo inh inactive, BAZ2B block inconclusive and Sfp inh inactive.
`COc1ccc(N=C2C(=S)N(c3ccc(OC)cc3)C(=NS(=O)(=O)c3ccccc3)N2c2ccccc2)cc1` gave JMJD2A Tudor inh inconclusive, ALOX12 inh inconclusive and HP1b chromo inh 10µM.
For CCCCN(C)CC(O)Cn1cc(/C=C/C(=O)c2cccs2)c2ccccc21 (centres undefined) the results were G9a block inactive, JMJD2A Tudor inh inactive, HP1b chromo inh inactive, BAZ2B block inactive and Sfp inh 20µM.
Screening S=c1[nH]nc(Cc2ccc(Br)cc2)n1/N=C/c1ccc(Cl)cc1 returned G9a block inconclusive, JMJD2A Tudor inh 79.4µM, ALOX12 inh inconclusive, HP1b chromo inh inconclusive, BAZ2B block inactive and Sfp inh 14.1µM.
`COC(=O)c1ccccc1S(=O)(=O)N1CCC(c2cc(-c3cccc(C)c3)n[nH]2)CC1` gave ALOX12 inh inactive.
FC(F)(F)c1ccccc1NC(=S)NN=C1CCCCCC1 was read as G9a block 8.9µM, JMJD2A Tudor inh 50µM, ALOX12 inh inconclusive, HP1b chromo inh inactive, BAZ2B block 50µM and Sfp inh inactive.
O=c1nc(N/N=C/c2ccccn2)cn[nH]1 was read as G9a block inactive, JMJD2A Tudor inh 17.8µM, ALOX12 inh inactive, HP1b chromo inh inactive, BAZ2B block 2.51µM and Sfp inh inactive.
`O=C(c1ccc(C(F)(F)F)cc1)N1CCCC2(C1)C(=NC1CCCC1)NC(=O)N2c1cc(F)cc(F)c1` (centres undefined) gave ALOX12 inh inactive[6.33 µM].
`CCOc1ccc2c(n1)CCN(C(=O)COc1ccccc1)C2` gave ALOX12 inh inactive.
`Cc1ccc(NC(=O)N(C)CC2CCOC2)cc1` (centres undefined) gave ALOX12 inh inactive.
For CC(C)(O)C1Cc2cc(/C=C/C(=O)O)c(O)cc2O1 (centres undefined) the results were G9a block 2µM, JMJD2A Tudor inh 3.98µM, ALOX12 inh inconclusive, HP1b chromo inh inconclusive, BAZ2B block 20µM and Sfp inh 6.31µM.
Screening Cc1cccc(N2CCN(S(=O)(=O)c3ccc4c(c3)CCN4C(=O)CCC(=O)O)CC2C)c1 (centres undefined) returned G9a block inconclusive, JMJD2A Tudor inh 56µM, ALOX12 inh inactive, HP1b chromo inh inconclusive, BAZ2B block inconclusive and Sfp inh inactive.
For CCN1CCN(CC(=O)N2CCCC(C(=O)c3ccc(Oc4ccccc4)cc3)C2)CC1 (centres undefined) the results were G9a block 35.5µM, JMJD2A Tudor inh inactive, ALOX12 inh inactive, HP1b chromo inh inactive, BAZ2B block 50.1µM and Sfp inh inactive.
